# Data: PubChem BioAssay (NCI)
# About 83,000 compounds went through this panel and 20% of them were active in at least one assay; those are over-represented in the sample as a whole.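 Compound tested at a single concentration for 48 hours in 96-well plates; a percent growth value below 10 was scored as active.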 A number with no mark means an inactive call. Activity calls are given as the source filed them.
# What was measured:
# Test in all cases: NCI-60 one-dose screen, 48 h (100 = growth as untreated, 0 = no growth, -100 = all killed)
# [1] = test system: SK-MEL-2 melanoma; conditions: 10 µM unless noted
# [2] = test system: EKVX NSCLC; conditions: 10 µM unless noted
# [3] = test system: SN12C renal; conditions: 10 µM unless noted
# [4] = test system: UO-31 renal; conditions: 10 µM unless noted
# [5] = test system: TK-10 renal; conditions: 10 µM unless noted
# [6] = test system: ACHN renal; conditions: 10 µM unless noted
# [7] = test system: CAKI-1 renal; conditions: 10 µM
# [8] = test system: A498 renal; conditions: 10 µM unless noted
# [9] = test system: CCRF-CEM leukemia; conditions: 10 µM unless noted
# [10] = test system: MOLT-4 leukemia; conditions: 10 µM unless noted
# [11] = test system: SR leukemia; conditions: 10 µM unless noted
# [12] = test system: OVCAR-8 ovarian; conditions: 10 µM unless noted
# [13] = test system: OVCAR-5 ovarian; conditions: 10 µM unless noted
# [14] = test system: OVCAR-4 ovarian; conditions: 10 µM unless noted
# [15] = test system: SK-OV-3 ovarian; conditions: 10 µM unless noted
# [16] = test system: IGROV1 ovarian; conditions: 10 µM unless noted
# [17] = test system: OVCAR-3 ovarian; conditions: 10 µM unless noted
# [18] = test system: HS 578T breast; conditions: 10 µM unless noted
# [19] = test system: NCI/ADR-RES ovarian; conditions: 10 µM unless noted
# [20] = test system: RPMI-8226 leukemia; conditions: 10 µM unless noted
Structure (SMILES),growth [1],growth [2],growth [3],growth [4],growth [5],growth [6],growth [7],growth [8],growth [9],growth [10],growth [11],growth [12],growth [13],growth [14],growth [15],growth [16],growth [17],growth [18],growth [19],growth [20]
CCC(=O)Nc1ccc(-c2nc(-c3cccc(O)c3)c(-c3ccnc(Br)c3)[nH]2)cc1,65.9%,88.4%,67.4%,69.7%,87.6%,82.8%,65.1%,70.5%,22.4%,39.9%,38.2%,51.8%,92.9%,51.1%,93.9%,85.4%,67.5%,23%,96.5%,–
O=S(=O)(Nc1ccc(I)c(Cl)c1)c1ccc(-c2cnc(C3CC3)o2)cc1,43.7%,42.5%,42.9%,51.7%,53.3%,41.5%,6.99% (active),2.08% (active),14.1%,29.2%,27.9%,38.9%,45.2%,56.8%,50.2%,36.3%,-9.98% (active),17.9%,14.6%,–
COC(=O)Nc1ccc(-c2nc(-c3cccc(O)c3)c(-c3ccnc(Br)c3)[nH]2)cc1,77.8%,68.5%,60.4%,42.9%,73.5%,60.4%,45.6%,73.4%,22.8%,21.5%,32.7%,35.6%,92.9%,45.5%,79.3%,65.7%,–,27.7%,76.1%,–
COc1ccc(NS(=O)(=O)c2ccc(-c3cnc(C4CC4)o3)cc2)cc1Cl,49.9%,38.2%,50.4%,51.8%,69%,46.1%,-22.9% (active),13.1%,17.2%,32.4%,23.2%,40.4%,48.8%,52.5%,60%,41.4%,15.5%,28.1%,18.6%,–
O=C(NCCCCCCNC(=O)c1c2c(nc3ccccc13)-c1cccnc1SC2)c1c2c(nc3ccccc13)-c1cccnc1SC2,5.25% (active),49.1%,73.8%,38.8%,145%,65.8%,61.5%,76.5%,93.6%,88.1%,89.7%,78.2%,–,79.6%,85.7%,43.7%,–,83.2%,77.2%,–
Cn1c2ccccc2c2c3c(c4c5ccc(Br)cc5oc4c21)C(=O)N(O)C3=O,98.6%,96.6%,92.7%,-91.6% (active),101%,69.5%,40.4%,-6.15% (active),14.6%,7.13% (active),–,73.1%,110%,85.3%,101%,69.7%,–,102%,92.5%,64.6%
C#C[C@]1(O)CC[C@H]2[C@@H]3CC=C4c5sc(-c6ccc(OC)cc6)nc5CC[C@]4(C)[C@H]3CC[C@@]21C,53.8%,76.8%,84.2%,18.9%,78%,59.8%,64.4%,56%,26.8%,7.24% (active),23.5%,84.6%,–,97.9%,53.8%,70.2%,83.2%,2.91% (active),83.8%,–
C#C[C@]1(O)CC[C@H]2[C@@H]3CC=C4c5sc(C6CCOCC6)nc5CC[C@]4(C)[C@H]3CC[C@@]21C,94.6%,84.2%,82.9%,83.9%,113%,88.2%,84.5%,96.9%,52.3%,38.3%,58.6%,83.8%,–,89.7%,104%,90.8%,94.2%,66.9%,80.6%,–
CCN(CC)c1ccc2cc(C(=O)NCCOCCOCCOCCn3cc(CCC(=O)Nc4ccc(C(=O)c5ccc(NC(=O)OC(C)(C)C)cc5)cc4)nn3)c(=O)oc2c1,67.6%,73.5%,68.7%,62.5%,95.6%,84.1%,25.7%,84.8%,19%,21.4%,44%,17.4%,99.8%,33.5%,98.3%,41.1%,44.6%,83.7%,88.3%,–
CCNCc1c(-c2cccc(OC(F)(F)F)c2)[nH]c2ccc(N3CCCC3)cc2c1=O,42.3%,88.1%,28.2%,31.9%,90.5%,34.4%,-9.12% (active),-13.6% (active),7.62% (active),18.4%,9.06% (active),22.5%,24.5%,49.8%,34.2%,22.6%,-6.81% (active),8.12% (active),9.42% (active),–
C=C(C)[C@@H]1CC[C@]2(C)[C@H](CC=C3[C@@H]4CC(C)(C)CC[C@]4(C(=O)NCC#CCN4CCN(C)CC4)CC[C@]32C)[C@@]1(C)CCC#N,94%,81.6%,76%,60%,83.9%,78.5%,30.7%,84.1%,48.9%,19%,–,85.9%,89.8%,70.6%,94.5%,54.3%,–,71.7%,62.5%,42.4%
Cc1ccc(C2CC(c3ccc(Nc4nc(NCCO)nc(Nc5ccc(Cl)cc5)n4)cc3)=Nc3c(N)nc(N)nc3N2)cc1 (stereo unspecified),99%,33.1%,-65.8% (active),-91.6% (active),-84.5% (active),-36.6% (active),-9.94% (active),77.9%,-23.2% (active),-29.3% (active),–,-81% (active),-63.3% (active),-54.4% (active),114%,-63.3% (active),–,11.9%,-39.8% (active),-55.4% (active)
IP(CCCCCCCCCCSc1n(Cc2ccc3ccccc3c2)c(-c2ccccc2)c(-c2ccccc2)[n+]1Cc1ccc2ccccc2c1)(c1ccccc1)(c1ccccc1)c1ccccc1,-59.5% (active),-68.2% (active),-72.2% (active),-4.18% (active),-68.3% (active),-28% (active),-91.4% (active),–,-33.7% (active),-53.6% (active),-39.8% (active),-50.3% (active),-76.1% (active),-68.6% (active),-63% (active),-66.5% (active),-86.4% (active),-30.4% (active),29.6%,-38% (active)
CCOC(=O)C1=C(C)Nc2nc3ccccc3n2C1c1ccccc1 (stereo unspecified),102%,94.4%,92.9%,84.9%,114%,73.7%,90.6%,–,94%,97.8%,68.9%,96.6%,104%,83.7%,113%,91.6%,90.9%,97.7%,92%,97.4%
COc1ccccc1/C=C/C=N/NC1=NC2C(S1)N(C)C(=O)N2c1ccccc1 (stereo unspecified),67.6%,39.4%,20.6%,35.9%,68.6%,24.7%,46.4%,–,14.3%,4.1% (active),16.7%,24.4%,33.3%,56.8%,62.4%,19.4%,-27.2% (active),25.5%,10.4%,18.9%
O=c1[nH]c(CNc2ccc(NCc3c(-c4ccccc4)no[n+]3[O-])cc2)nc2c1cnn2-c1ccccc1,77.2%,51.3%,78.9%,55.9%,102%,70.4%,55.1%,–,57.9%,44%,45.7%,79.4%,109%,64.3%,102%,73.5%,94.4%,85.8%,60.6%,61.9%
Oc1ccccc1/C=N/Nc1nc(N/N=C/c2ccccc2O)nc(N2CCOCC2)n1,72%,22.2%,27.2%,19.8%,47.9%,28.1%,4.56% (active),–,42.3%,45.1%,16%,12.7%,37%,-11.7% (active),11.9%,37%,33.6%,47%,22.9%,53.6%
c1ccc(-c2c(-c3ccccc3)[n+](Cc3ccc4ccccc4c3)c(-c3ccccc3)n2Cc2ccc3ccccc3c2)cc1,-67.7% (active),-90.1% (active),-91.7% (active),-95.2% (active),-81.1% (active),-95.5% (active),-93.4% (active),–,-21.6% (active),-54.1% (active),-41.1% (active),-69.3% (active),-96.3% (active),-75% (active),-92.9% (active),-76.5% (active),-87.8% (active),-50.4% (active),-65.8% (active),-30.5% (active)
O=S(=O)(Nc1ccc(-n2cnc3cc(-c4ccc(O)cc4)ccc32)cc1)C1CC1,95%,101%,88.3%,55.6%,111%,78.1%,66.3%,66%,79.4%,72%,–,88.7%,107%,78.2%,117%,86%,–,95%,94.2%,79.8%
CC(=O)Nc1cccc(-n2cnc3cc(-c4ccc(O)cc4)ccc32)c1,29.2%,56.6%,38.1%,28.1%,72.6%,33%,23.3%,-32.6% (active),23.6%,21.5%,–,28.8%,–,66.4%,32.9%,41.1%,–,-17.1% (active),–,20.3%
C=C(C)[C@@H]1CC[C@]2(COS(C)(=O)=O)CC[C@]3(C)[C@H](CC[C@@H]4[C@@]5(C)CCCNC(C)(C)[C@@H]5CC[C@]43C)[C@@H]12,94.7%,89.2%,76%,81.5%,107%,99.2%,86.8%,–,71.4%,29.5%,-1.07% (active),92.1%,92.5%,95.8%,107%,78.2%,92.2%,91.4%,92%,44.9%
O=C(CSc1nnc(-c2cccs2)n1-c1ccccc1)Nc1ccc(F)cc1,110%,90.9%,95.5%,59.1%,108%,90.9%,87.3%,84.7%,–,85.6%,71.6%,93.5%,97.3%,96.4%,82.5%,95.4%,111%,91.8%,90.7%,105%
